HT1080 IDH1KD tx = qHTS for induction of synthetic lethality in tumor cells producing 2HG: qHTS for the HT-1080-IDH1KD cell line | HT-1080 IDH1 knockdown viability, ATP luminescence, 48 h | AID 686971, 2013 | 360,000 tested, 2% active | Potency, µM (series often up to 46.1 µM), without a hit: top-dose activity, negative = toxicity, usual class: cytotoxic;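 also: potency is read from the fitted curve at half-maximal effect; 0% = DMSO wells and -100% = cell-free medium wells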
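Using the IDH1-knockdown HT-1080 line run in the same batch and compound series as the NT line, viability after 48 h at 37 °C was determined by CellTiter-Glo luminescence and expressed as % activity.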
HT1080NT lethal = qHTS for induction of synthetic lethality in tumor cells producing 2HG: qHTS for the HT-1080-NT fibrosarcoma cell line; HT-1080-NT fibrosarcoma viability, CellTiter-Glo ATP luminescence, 48 h; Potency, µM (series often up to 46.1 µM), inactives show at the highest dose activity, negative = less viability, most hits filed as cytotoxic; 360,000 tested, 1.6% active; AID 686970, 2013;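 also: NT is the 2HG producing partner of a matched IDH1 knockdown line; potency is read from the fitted curve at half-maximal effect; 0% = DMSO-treated cells and -100% = media-only wells without cells; nearly all actives have a fitted effect of over 55% in size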
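Toxicity toward the 2HG-producing NT line was scored as %Activity, normalised to DMSO and no-cell wells, from CellTiter-Glo luminescence after 48 hours' treatment.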
DT40 TDP1 CPT = qHTS for Inhibitors of human tyrosyl-DNA phosphodiesterase 1 (TDP1): qHTS in cells in presence of CPT | chicken DT40 Tdp1-/-;hTDP1 cells + 20 nM CPT, ATP luminescence, 48 h | Potency, µM (top dose mostly 46.2 µM), without a hit: at the highest dose activity change, negative = growth inhibition, usual class: inhibitors | 420,000 tested, 12% active | AID 686979, 2013; also: potency is read from the fitted curve at half-maximal effect; nearly all actives have a fitted effect of over 55% in size
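Chicken DT40 Tdp1-/- cells complemented with human TDP1, 400 cells/well, exposed to compounds plus 20 nM camptothecin for at least 48 h at 37 C; viability read as ATP content by CellTiter-Glo luminescence.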
IL1B secr inh = qHTS for Inhibitors of Inflammasome Signaling: IL-1-beta AlphaLISA Primary Screen; 360,000 tested, 4.7% active; THP-1 LPS/ATP IL-1B secretion, AlphaLISA, 16 h; stronger effect = lower value; activity change, % at 57.5 µM; in the data active = activity change below about -50%; inconclusive = mostly about -30% to -49%
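THP-1 cells pretreated 1 hr with compounds (up to 57.5 uM final), then stimulated with LPS (250 ng/mL final) plus ATP (1.25 mM final); secreted IL-1B measured by AlphaLISA after 16 hr, decreased signal indicating inhibition.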
DT40 TDP1 no CPT = qHTS for Inhibitors of human tyrosyl-DNA phosphodiesterase 1 (TDP1): qHTS in cells in absence of CPT; 420,000 tested, 15% active; DT40 Tdp1-/- hTDP1 cells, no CPT, ATP luminescence, 48 h; Potency, µM (top dose mostly 46.2 µM), without a hit: at the top dose activity change, negative = growth inhibition, hits mostly inhibitors; AID 686978, 2013; also: potency is read from the fitted curve at half-maximal effect; nearly all actives have a fitted effect of over 55% in size
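No-CPT arm: Tdp1-/-;hTDP1 DT40 cells (400/well) plus compounds, incubated ≥48 hr at 37 °C. Readout CellTiter-Glo luminescence.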
Numbers without * were called inactive; ? = inconclusive; . = no result shown. This is a sample that favours compounds with a hit; in the whole collection about 19% have one here. Unless noted, calls follow the shape of the dose curve; as a rule, active = well fitted curve in the direction sought with a large enough effect; inconclusive = small, poorly fitted or top-dose-only effect, or another doubt; inactive = no such curve, though single readings can be large; an effect the other way counts as inactive or inconclusive. Unless noted, % is scaled to controls: 0 for no effect and ±100 for the full control effect.

SMILES | HT1080 IDH1KD tx | HT1080NT lethal | DT40 TDP1 CPT | IL1B secr inh | DT40 TDP1 no CPT
Cc1onc(-c2c(F)cccc2Cl)c1C(=O)Nc1cc2cc([N+](=O)[O-])ccc2oc1=O | -2% | -8% | -17% | 0 | 2%
C/C(=N/NC(=O)c1ccccn1)c1ccncc1 | 10% | 6% | -6% | -6 | -5%
C=CC[C@@H](Cc1ccc(F)cc1)C(=O)OC[C@@H]1CCCN1C(=O)[C@@H](CC=C)CC(=O)N(CCO)Cc1ccccc1 | ? | ? | ? | ? | 15µM*
O=C1NC[C@H](c2ccccc2)N(CCc2cccc(F)c2)C1=O | 14% | 18% | -4% | 7 | -18%
CC(=O)c1cc(F)c(N2CCN(C(=O)C(C)(C)C)CC2)cc1C | 11% | 11% | 21µM* | -3 | 21µM*
COc1ccc(/C([O-])=C(/C(=S)Nc2ccc(C)c(C)c2)n2c[n+](C)c3ccccc32)cc1OC | -1% | -4% | 29µM* | 5 | ?
O=C(c1ccc(N2CCN(C(=O)c3ccccc3Br)CC2)cc1)c1cccc(F)c1 | ? | -24% | 16µM* | -23 | 26µM*
NC(Cc1ccc(C(F)(F)F)cc1)c1csc(Nc2ccc(S(N)(=O)=O)cc2)n1 (stereo unspecified) | ? | 21µM* | 13µM* | ? | 21µM*
CC(C)N(Cc1ccccc1)C(=O)COC(=O)/C=C/c1cnc2ccccc2n1 | -1% | -7% | 6% | -201* | -26%
CCOc1ccc(C(C)(C)C)cc1S(=O)(=O)Nc1ccncc1 | 0% | 4% | 4% | 0 | 10%
CSc1nccc(N2CCN(c3ccc(F)cc3)CC2)n1 | -30% | -7% | 13µM* | -8 | ?
Cc1cc(C)c2c(=O)n(CC(=O)Nc3ccc(Br)c(C)c3)sc2n1 | 1% | 0% | 8.2µM* | 8 | 9.2µM*
COc1cccc(C(C)(O)c2nc(-c3csc4ccccc34)cs2)c1 (stereo unspecified) | ? | 21µM* | ? | -19 | -92%
Cc1onc(-c2c(F)cccc2Cl)c1-c1nnc(-c2ccc(C(F)(F)F)cc2)o1 | 26µM* | -22% | ? | . | ?
COc1ccccc1[C@]1(C)ON(c2ccccc2C(F)(F)F)C1=O | ? | ? | 26µM* | -100* | ?
COc1ccc(-c2coc3cc(O[C@@H]4O[C@H](CO)[C@@H](O)[C@H](O)[C@H]4O)ccc3c2=O)cc1 | 16% | 3% | -3% | 12 | -17%
CN(C)N=C1c2cc(S(=O)(=O)N3CCOCC3)ccc2-c2ccc(S(=O)(=O)N3CCOCC3)cc21 | 1% | 12% | ? | -17 | 21µM*
O=C(Nc1ccccc1)c1nc[nH]c1C(=O)NCCNC(=O)c1[nH]cnc1C(=O)Nc1ccccc1 | -18% | ? | 13µM* | -1 | 18µM*
O=C(NNC(=O)c1ccc([N+](=O)[O-])cc1Cl)c1ccncc1 | 18% | 5% | -6% | 22 | -10%
Cc1ccc(S(=O)(=O)/N=C(\CCl)N2CCOCC2)cc1 | ? | -18% | 15µM* | -52* | 16µM*
CCOC(=O)C1=C[C@@H](C)N(S(=O)(=O)c2ccc(C)cc2)[C@H]1c1ccccc1 | -7% | -3% | ? | 1 | ?
Cc1[nH]c(=O)[nH]c(=O)c1S(=O)(=O)N(CC(C)C)CC(C)C | 2% | 0% | -11% | 0 | -12%
CSc1nc2n(n1)C(c1ccccn1)C1=C(CC(C)(C)CC1=O)N2 (stereo unspecified) | 4% | 4% | -13% | -8 | -10%
Cc1ccc2c(=O)cc(C(=O)Nc3c(C(=O)Nc4cccc(Cl)c4)oc4ccccc34)oc2c1 | . | . | 8% | . | -12%
CC1CCCC(C)N1C(=O)c1ccccc1Nc1ccc(SC(F)F)cc1 (stereo unspecified) | ? | 23µM* | 23µM* | -23 | 21µM*
